The results in this text go back to PubChem BioAssay (NCATS).

Activity calls are given as the source filed them. Entries that show only a call come without a potency. The call rests on the fitted dose curve; in most records, active means well fitted curve in the direction sought with a large enough effect; inconclusive means small, poorly fitted or top-dose-only effect, or another doubt; inactive means no such curve, though single readings can be large or run the other way. Residues, ends and D or L forms follow the SMILES beside them. *: point of attachment. Cbz = O=C(OCc1ccccc1)*

Guanine nucleotide-binding protein G(i) subunit alpha-1 (Homo sapiens), sequence (P63096 whole entry, looked up): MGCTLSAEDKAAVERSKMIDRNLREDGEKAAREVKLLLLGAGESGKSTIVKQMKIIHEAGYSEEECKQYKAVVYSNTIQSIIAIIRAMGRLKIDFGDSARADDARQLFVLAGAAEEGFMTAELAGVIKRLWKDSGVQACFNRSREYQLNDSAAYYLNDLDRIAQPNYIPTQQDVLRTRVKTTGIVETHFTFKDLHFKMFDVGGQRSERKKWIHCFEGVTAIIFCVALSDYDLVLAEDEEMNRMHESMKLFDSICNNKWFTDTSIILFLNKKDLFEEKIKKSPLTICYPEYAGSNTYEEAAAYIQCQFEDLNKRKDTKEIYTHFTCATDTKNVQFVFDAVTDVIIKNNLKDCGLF

For the experiment, the target named is Guanine nucleotide-binding protein G(i) subunit alpha-1 (Homo sapiens) (UniProt P63096). Put plainly: qHTS Assay for Inhibitors of RGS12 GoLoco Motif Activity (Green Fluorophore) (AID 879).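 Further: negative values mean loss of peptide binding seen as reduced polarization.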 Conditions: Galphai1/FITC-RGS12 GoLoco peptide, fluorescence polarization; series mostly up to 57.1 µM. The source says:
Assay Overview: NIH Molecular Libraries Screening Centers Network [MLSCN] NIH Chemical Genomics Center [NCGC] MLSCN Grant: NS053754-01 Assay Provider: Siderovski, David P, University of North Carolina at Chapel Hill G-protein-coupled receptors (GPCRs) are major targets for drug discovery. The regulator of G-protein signaling (RGS)-protein family has important roles in GPCR signal transduction. RGS proteins contain a conserved RGS-box, which is often accompanied by other signaling regulatory elements. RGS proteins accelerate the deactivation of G proteins to reduce GPCR signaling; however, some also have an effector function and transmit signals. Combining GPCR agonists with RGS inhibitors should potentiate responses, and could markedly increase the agonist's regional specificity. The diversity of RGS proteins with highly localized and dynamically regulated distributions in brain makes them attractive targets for pharmacotherapy of central nervous system disorders. […] A complex of Gai1 and fluorescently labeled G-alpha-binding peptide (the "GoLoco motif") derived from RGS12 is incubated with library members. Inhibitors of the binding are detected by a decrease in the fluorescence polarization (FP) of the fluorophore. Protein was supplied by Prof. David Siderovski, University of North Carolina at Chapel Hill.
Assay Protocol: Reagents/Controls: Assay Buffer: 10 mM Tris-HCl, 150 mM NaCl, 0.1 mM GDP (prepared fresh), and 0.05% NP40 at pH 7.5. […] 10 nM FITC labeled peptide/50 nM protein in columns 1, 2, 5 - 48. Titration of unlabeled peptide control ([H][…][NH2], custom synthesized and HPLC-purified by Tufts University Core Facility) from 10 mM, then 1:2 dilution, 16-point in duplicate, pin-transferred to column 2, rows 1 to 32. Column 1 is neutral. FITC-labeled RGS12-GoLoco peptide was custom-synthesized and HPLC-purified by Michael Berne of Tufts University Assay Steps. Four uL of reagents were dispensed to 1536-well Greiner black solid-bottom plates. Compounds and controls (23 nL) were transferred via Kalypsys PinTool. The plates were incubated for 10 min at room temperature, and then read on ViewLux (Perkin-Elmer) High-throughput CCD imager using FITC polarization filter sets for the fluorescein-labeled decapeptide probe.During dispense, reagent bottles were kept submerged into 4 deg C water bath and all liquid lines were covered with aluminum foil to minimize probe and protein degradation. All screening operations were performed on a Kalypsys robotic system (Kalypsys, Inc., San Diego, CA) containing one RX-130 and two RX-90 anthropomorphic robotic arms.
With `COc1ccc2c(c1)c(CC(=O)O)c(C)n2C(=O)c1ccccc1`, the Potency result was “inactive”. In the case of `NC/C=C\C(=O)O`, the Potency result is “inactive”. Regarding `C[C@H](NC(=O)/C(C#N)=C/c1ccc(O)c(O)c1)c1ccccc1`, the Potency entry is “inactive”. The entry for `O=S(=O)(c1cccc2c(Cl)cccc12)N1CCCNCC1` is “inactive”; for `Fc1ccc(CN(C2=NCCN2)c2c(Cl)cccc2Cl)cc1` it is “inactive”; for `COc1ccc(-c2ccc(N)[n+](CCCC(=O)O)n2)cc1` it is “inactive”. Take `O=C(O)Cc1c[nH]c2ccc(O)cc12`: the Potency result was “inactive”.

As for `O=C1Cc2c([nH]c3ccc(Br)cc23)-c2ccccc2N1`, the Potency entry was “inactive”. Regarding `c1ccc(CN2CCC3(CCCc4ccccc43)CC2)cc1`, the Potency result was “inactive”. The entry for `O=C(O)c1cc(=O)cc(C(=O)O)[nH]1` is “inactive”. `[Li+]`: the Potency result was “inactive”. For `NC(=O)CNCCC(c1ccccc1)c1ccccc1`, the Potency entry was “inactive”. As for `COc1ccccc1N1CCN(CCCCNC(=O)c2ccc3ccccc3c2)CC1`, the entry is “inactive”; as for `O=C(N[C@@H](Cc1ccccc1)C(=O)CCl)OCc1ccccc1`, “inactive”.

For the compound `COc1cc(CNC(=O)CCCCCCC(C)C)ccc1O`, the Potency entry was “inactive”. As for `COc1ccc(NC(=O)c2ccc(-c3ccc(-c4noc(C)n4)cc3C)cc2)cc1N1CCN(C)CC1`, the entry is “inactive”; as for `O=c1ccc2c(OCCCCc3ccccc3)c3ccoc3cc2o1`, “inactive”; as for `O=C(O)C1=CCNCC1`, “inactive”. Take `Cn1c(=O)c2[nH]c(C3CCCC3)nc2n(C)c1=O`: the Potency entry was “inactive”.

Consider `N[C@H](C(=O)O)[C@H](O)C(=O)O`, for which the Potency result was “inactive”. On to `CCCCCCCCCCCCCCC[C@H](O)[C@H](N)CO`, for which the Potency entry is “inactive”.

As for `CCSC(=N)N`, the Potency result was “inactive”. With `CC(C)[C@H](NC(=O)OCc1ccccc1)C(=O)N[C@H](C=O)Cc1ccccc1` (Cbz-Val-Phe-aldehyde), the Potency entry is “inactive”. The entry for `Nc1ncnc2c1ncn2C1CCCC1` is “inactive”; for `COc1cc(N)c(Cl)cc1C(=O)OCCN1CCCCC1` it is “inactive”.

With `C=CC[C@H](N)C(=O)O`, the Potency entry is “inactive”.

`Nn1nnc2ccccc21`: the Potency result was “inactive”. The entry for `COc1ccc(C(=O)NCc2cccnc2)cc1C(=O)NCc1cccnc1` is “inactive”.

Turning to `CCCOC(=O)c1c(-c2ccccc2)nc(CC)c(C(=O)SCC)c1CCC`, the Potency entry was “inactive”. Turning to `O=C(O)C1=CCCNC1`, the Potency entry was “inactive”. For the compound `N=C(N)c1ccc(OCCCCCOc2ccc(C(=N)N)cc2)cc1` (tested in a mixture with another compound), the Potency entry was “inactive”. The entry for `COc1ccc(CCN(C)CCc2ccc(OC)c(OC)c2)cc1OC` is “inactive”; for `CC(C)(C)c1cc(/C=C(\C#N)C(N)=S)cc(C(C)(C)C)c1O` it is “inactive”; for `CCC(=O)N1CCN(C(=O)c2ccccc2)CC1` it is “inactive”. As for `CC(=O)N[C@@H](Cc1c[nH]c2ccccc12)C(=O)OCc1cc(C(F)(F)F)cc(C(F)(F)F)c1`, the entry is “inactive”. `CC(=O)C(C)=O`: the Potency result is “inactive”. Turning to `C=CCn1c(=O)c2c(nc(-c3ccc(S(=O)(=O)O)cc3)n2C)n(C)c1=O`, the Potency entry was “inactive”. As for `O=c1[nH]c(=O)c2nc3ccccc3nc2[nH]1`, the entry is “inactive”. On to `CC(=O)NNC(=O)N1Cc2ccccc2Oc2ccc(Cl)cc21`, for which the Potency entry was “inactive”. The entry for `Nc1ccc(-c2ccc3ccccc3n2)cc1` is “inactive”.
